PubChem BioAssay AID602261 (Sanford-Burnham Center for Chemical Genomics, 2012)
Values joined by “and” are separate entries in the source; they are usually repeats but may differ in a detail not shown here. Equal entries are not always repeated. Out of some 360,000 compounds screened, about 2,400 (0.67%) were called active.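 How the source made its calls: active means compounds whose normalised, plate-corrected inhibition of enzyme fluorescence in the single-dose primary screen is 50% or more; inactive means the rest.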 The sample as a whole holds a higher share of actives than the screen did.

Target: Fatty acid synthase (Homo sapiens) (UniProt P49327)
Sequence (P49327 whole entry, looked up): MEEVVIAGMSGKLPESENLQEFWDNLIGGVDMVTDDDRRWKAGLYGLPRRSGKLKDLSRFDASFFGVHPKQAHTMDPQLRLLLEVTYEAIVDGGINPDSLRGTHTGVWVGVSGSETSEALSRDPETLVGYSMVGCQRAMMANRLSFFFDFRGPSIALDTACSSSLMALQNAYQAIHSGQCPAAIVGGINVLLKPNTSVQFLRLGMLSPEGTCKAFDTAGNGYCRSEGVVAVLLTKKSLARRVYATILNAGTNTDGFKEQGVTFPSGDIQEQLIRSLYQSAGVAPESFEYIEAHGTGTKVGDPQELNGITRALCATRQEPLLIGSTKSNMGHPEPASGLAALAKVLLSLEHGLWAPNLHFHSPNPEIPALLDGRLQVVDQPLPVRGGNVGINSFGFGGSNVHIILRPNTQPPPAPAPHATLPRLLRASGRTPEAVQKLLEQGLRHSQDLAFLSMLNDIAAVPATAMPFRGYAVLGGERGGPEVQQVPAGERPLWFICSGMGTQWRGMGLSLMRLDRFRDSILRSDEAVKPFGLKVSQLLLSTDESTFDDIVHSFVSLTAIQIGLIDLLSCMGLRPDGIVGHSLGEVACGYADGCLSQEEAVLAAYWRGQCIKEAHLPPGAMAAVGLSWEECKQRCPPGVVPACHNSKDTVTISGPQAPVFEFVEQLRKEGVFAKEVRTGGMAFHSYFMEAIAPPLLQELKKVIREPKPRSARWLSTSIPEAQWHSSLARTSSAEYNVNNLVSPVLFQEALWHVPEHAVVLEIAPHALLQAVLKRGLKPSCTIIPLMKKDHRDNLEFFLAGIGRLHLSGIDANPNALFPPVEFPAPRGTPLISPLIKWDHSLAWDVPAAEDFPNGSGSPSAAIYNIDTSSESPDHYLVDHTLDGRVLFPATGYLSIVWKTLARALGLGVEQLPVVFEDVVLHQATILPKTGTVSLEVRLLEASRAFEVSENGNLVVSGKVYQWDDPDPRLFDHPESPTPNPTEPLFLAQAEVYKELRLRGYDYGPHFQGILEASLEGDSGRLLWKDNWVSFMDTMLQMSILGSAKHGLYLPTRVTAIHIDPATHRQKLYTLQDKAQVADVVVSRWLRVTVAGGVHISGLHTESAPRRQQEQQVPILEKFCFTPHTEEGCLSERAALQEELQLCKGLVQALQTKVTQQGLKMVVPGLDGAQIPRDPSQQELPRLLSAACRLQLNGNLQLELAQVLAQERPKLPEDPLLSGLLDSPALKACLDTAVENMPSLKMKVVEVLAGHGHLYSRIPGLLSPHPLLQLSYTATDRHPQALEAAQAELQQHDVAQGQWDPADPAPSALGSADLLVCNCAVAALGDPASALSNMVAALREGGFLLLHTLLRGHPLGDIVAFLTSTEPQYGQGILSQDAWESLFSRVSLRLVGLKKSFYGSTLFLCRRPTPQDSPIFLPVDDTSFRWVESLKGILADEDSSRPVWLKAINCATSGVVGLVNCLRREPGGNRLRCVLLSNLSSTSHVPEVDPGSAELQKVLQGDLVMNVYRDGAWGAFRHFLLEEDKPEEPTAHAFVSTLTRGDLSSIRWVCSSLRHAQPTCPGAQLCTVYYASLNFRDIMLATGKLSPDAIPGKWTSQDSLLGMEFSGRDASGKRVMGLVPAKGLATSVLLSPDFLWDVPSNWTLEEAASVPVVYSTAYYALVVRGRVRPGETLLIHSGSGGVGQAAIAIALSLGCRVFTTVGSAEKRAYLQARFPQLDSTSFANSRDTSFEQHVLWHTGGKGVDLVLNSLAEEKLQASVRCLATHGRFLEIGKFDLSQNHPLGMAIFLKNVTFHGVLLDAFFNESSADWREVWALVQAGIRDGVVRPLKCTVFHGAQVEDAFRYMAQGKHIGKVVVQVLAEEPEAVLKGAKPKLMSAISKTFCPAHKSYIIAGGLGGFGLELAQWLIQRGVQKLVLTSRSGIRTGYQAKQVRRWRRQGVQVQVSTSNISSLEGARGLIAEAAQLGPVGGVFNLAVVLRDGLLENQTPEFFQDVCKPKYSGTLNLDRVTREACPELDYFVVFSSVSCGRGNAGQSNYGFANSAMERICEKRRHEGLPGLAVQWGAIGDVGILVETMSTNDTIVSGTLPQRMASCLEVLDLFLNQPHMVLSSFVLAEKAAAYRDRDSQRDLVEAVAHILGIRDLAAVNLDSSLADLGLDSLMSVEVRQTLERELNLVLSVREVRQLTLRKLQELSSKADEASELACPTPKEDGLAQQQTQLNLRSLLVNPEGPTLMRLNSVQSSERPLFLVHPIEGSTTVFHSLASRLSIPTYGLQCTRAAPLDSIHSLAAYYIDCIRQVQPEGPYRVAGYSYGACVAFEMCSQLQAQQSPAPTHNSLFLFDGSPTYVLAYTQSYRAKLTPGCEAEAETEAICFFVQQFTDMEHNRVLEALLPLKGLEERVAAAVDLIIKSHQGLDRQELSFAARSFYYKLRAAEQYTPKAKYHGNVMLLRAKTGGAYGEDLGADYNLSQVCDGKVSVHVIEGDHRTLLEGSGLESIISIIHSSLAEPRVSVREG
Experiment: inhibition of human FAS-TE enzyme activity – biochemical, fluorescence intensity, uHTS, primary screen (AID 602261);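 further: 0% = DMSO with enzyme and 100% = substrate without enzyme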
Conditions: recombinant FAS-TE, OMFH fluorogenic substrate, fluorescence endpoint; at 15 µM; active compounds read high

inhibition, active:
COc1cc(-c2noc(C3CCCN(S(=O)(=O)c4cccc(Cl)c4)C3)n2)cc(OC)c1OC (configuration not stated) 50.7%, COc1ccc(-c2nnc(SC(=O)N3c4ccccc4Sc4ccccc43)o2)cc1 51.9%, COc1ccc(C2CC(c3ccccc3)=NN2C(=O)c2ccc(Cl)c([N+](=O)[O-])c2)cc1 (configuration not stated) 65.8%, COc1ccc([N+](=O)[O-])cc1N(CC(O)Cn1nnc2ccccc21)S(=O)(=O)c1ccc(C)cc1 (configuration not stated) 51.1%, CCCc1cc(-c2nc(-c3ccc(C)cc3)cs2)ccn1 56.3%, O=C(NCCCCc1ccccc1)C1CC(c2ccc([N+](=O)[O-])cc2)=NO1 (configuration not stated) 54.2%, O=C(N/N=C/c1cc([N+](=O)[O-])ccc1O)/C(=C\c1cccs1)NC(=O)c1ccccc1 56.5%, O=C(c1ccc2c(c1)N(Cc1ccc(F)cc1)C(=O)c1ccccc1S2(=O)=O)N1CCN(c2ccccn2)CC1 56.9%, CC(NC(=O)Nc1cccc([N+](=O)[O-])c1)c1ccc2c(c1)OCO2 (configuration not stated) 83.4%, Cc1cc(C(=O)COc2ccccc2[N+](=O)[O-])c(C)n1-c1cccc(S(=O)(=O)N2CCOCC2)c1 58.7%, CCCCCOC(=O)c1ccc(N2C(=O)C3C4C=CC(C4)C3C2=O)cc1 (configuration not stated) 83.5%, COc1ccc([N+](=O)[O-])cc1NC(=O)COC(=O)/C=C/c1ccco1 71.2%, COc1ccc(CNC(=O)C[C@H]2C[C@H](C(=O)N3CCOCC3)[C@@]3(CCC4CCCC4)c4[nH]c5ccc(Cl)cc5c4CCN3C2=O)cc1OC 89%, COc1ccc([N+](=O)[O-])cc1NC(=O)CC1SC(=Nc2cccc(C)c2C)N(/N=C(\C)c2ccc(C)cc2)C1=O (configuration not stated) 75.8%, O=C(Nc1cccc([N+](=O)[O-])c1)N1CCc2ccccc2C1 52.5%, O=C(OC1CCOC1=O)c1ccc(-c2nc3ccccc3s2)s1 (configuration not stated) 51.7%, CN(C)c1ccc(/C=C/C(=O)c2ccc(C(C)(C)C)cc2)cc1[N+](=O)[O-] 74.2%, COc1ccccc1C1CC(=O)n2c(nc(-c3ccccc3)c2-c2ccccc2)S1 (configuration not stated) 54.5%, CC1(C)CC(=O)c2c(n(S(=O)(=O)c3ccccc3)c3ccc(NS(=O)(=O)c4ccccc4)cc23)C1 79.6%

inhibition, inactive:
COC(=O)CCC(=O)N1CCCC(CO)(Cc2ccccc2)C1 (configuration not stated) -5.2%, Cc1ccc(S(=O)(=O)N2C[C@]3(O)C[C@@H]4C(=O)N(c5ccccc5)C(=O)[C@@H]4C[C@]3(OC(=O)NC3CC3)C2)cc1 5.3%, CC(=O)c1sc(N)nc1C -11.2% and -7.8%, Cc1ccc(Nc2cc(C)nc3c(C)ccc([N+](=O)[O-])c23)cc1 25%, COc1ccc(C(=O)NC(=S)N2CCCCC2c2cccnc2)cc1OC (configuration not stated) -3.7%, CCCOc1ccc(/C(O)=C2/C(=O)C(=O)N(CCN(C)C)C2c2ccc(OC)c(OC)c2)cc1 (configuration not stated) -4.4%, COc1cccc(NC(=O)COC(=O)/C=C/c2ccco2)c1 3.5%, Cc1cccc(CN2CCC(CNC(=O)Nc3ccc(F)c(Cl)c3)CC2)c1 2.9%, CCN1CCN(c2sc(S(C)(=O)=O)nc2S(=O)(=O)c2ccc(Cl)cc2)CC1 -2.8%, Cc1cccc(N2CCC(NCc3c(C(=O)N4CCCCC4)nc4c(C)cccn34)CC2)c1 -1.6%, CCc1ccc(NC(=O)N2CCc3ccccc3C2)cc1 4.2%, COc1cc(OC)cc(C(=O)NC2CCN(C(=O)N3c4ccccc4Sc4ccccc43)CC2)c1 38.7%, CCOC(=O)N1CCN(Cc2nc3c(c(=O)n(C)c(=O)n3C)n2Cc2ccccc2)CC1 4%, Cc1cccc(C(=O)OCC(=O)NC(C)C2CC3CCC2C3)c1O (configuration not stated) 20.1%, COC(=O)c1cc(Oc2ccc(S(=O)(=O)N3CCOCC3)cc2[N+](=O)[O-])cc(C(=O)OC)c1 38.3%, COc1ccc(NC2=CC(=S)NC(C)(C)C2)cc1 -11%, O=C(Nc1ccccc1)c1ccc2nsnc2c1 -6.4%, CC1CCN(S(=O)(=O)c2ccc(NC(=O)C3CC(=O)N(c4ccccc4)C3)cc2)CC1 (configuration not stated) 4.6%, Fc1ccc2nc(Nc3nc4c(s3)CCCC4)sc2c1 7.4%, Cn1ncc2c(NNC(=O)Cc3cccc4ccccc34)ncnc21 -10.1%, N#Cc1c(/N=C/N2CCCC2)oc(-c2ccccc2)c1-c1ccccc1 27.6%, CCCN1CCN(C(=O)Cn2ncc3ccccc32)CC1 -2.9%, COc1ccc(NS(=O)(=O)c2ccc(N3CCOCC3)c(NC(=O)/C=C/C(=O)O)c2)cc1 -5.8%, NC(=O)COC(=O)c1sc2cc(F)ccc2c1Cl 5%, O=C(Cc1ccc(S(=O)(=O)N2CCOCC2)s1)NCCOc1ccccc1F -0.5%, Cc1ccc(S(=O)(=O)/N=C(/NC(=S)Nc2c(C)n(C)n(-c3ccccc3)c2=O)c2ccccc2)cc1 -4.4%, O=C(/C=C/c1cccc([N+](=O)[O-])c1)OCC(=O)N1CCOCC1 -3.4%, O=C(Nc1ccnn1C1CCN(C/C=C/c2ccc(F)cc2)CC1)C1CCCC1 -0.7%, CN1CCOC1c1ccc(C2OCCN2C)cc1 (configuration not stated) -6.4%, CC(C)C(=O)Nc1cccc(NC(=O)c2ccc([N+](=O)[O-])cc2Cl)c1 -13.2%, Cc1cccc(N2CCN(C(=O)c3cc4c(=O)[nH]c5ccccc5c4n3C)CC2)c1C 5%, Cc1cccc(NC(=O)CSc2nc3c(c(=O)[nH]2)CCC3)c1C -9.1%, Cc1ccc(N2C(=O)N3[C@@H]4c5ccccc5OC[C@@H]4[C@@H](c4ccccc4)[C@@]3(C)C2=O)cc1 48.3%, O=C(c1cnccn1)N1CCN(S(=O)(=O)c2cccc(Cl)c2)CC1 -6.3%, O=S1(=O)N=C(N(CCO)/N=C/c2ccccc2F)c2ccccc21 0.1%, CCN1CCCC1CNC(=O)c1ccc2c(c1)NC(=O)/C(=C\c1ccccc1F)S2 (configuration not stated) -6.6%, COc1ccc(CN2C(CC(=O)Nc3cccnc3)c3ccc(C(F)(F)F)cc3S2(=O)=O)cc1 (configuration not stated) 14.3%, CC1(c2cccc(N)c2)OCCO1 -9.3%, O=C(O)CCS(=O)(=O)c1ccc(-c2ccccc2)cc1 -1.5%, Cc1ccc(C2=NN(C(=O)CSc3nc(N)cc(N)n3)C(c3ccco3)C2)cc1 (configuration not stated) 1.5%, CCOC(=O)Nc1ccc(S(=O)(=O)N(C)C(C)C)cc1 -3.7%, CC1CCN(C(=S)c2cccc(O)c2)CC1 -0.1%, CCOC(=O)c1nnn2c1nc(N1CCN(c3ccccc3)CC1)c1ccccc12 19.9%, Cc1noc(C)c1C(=O)N1CCC1(C)C(=O)NS(=O)(=O)c1ccc(C#N)cc1 (configuration not stated) -9%, Cc1ccc(C(=O)N/C(=C/c2cccs2)C(=O)N2CCCCC2)cc1 -8.4%, Cc1ccc(C)c(NC(=O)COC(=O)CSc2ccccc2)c1 -9.4%, Nc1cc(OC(=O)c2ccccc2Br)nn1S(=O)(=O)c1ccccc1 5.4%, Cc1ccc(C2SCC(=O)N2c2ccccc2)cc1 (configuration not stated) -5.6%, O=C(O)c1ccc(COc2c(F)c(F)cc(F)c2F)o1 -6.9%, Cc1cc(Cl)ccc1OCCCC(=O)Nc1cccc(-n2cnnn2)c1 30.3%, COCCCN1C(=O)C(CC(=O)NCc2cccs2)CC(C(=O)N2CCOCC2)=C1C (configuration not stated) -5.4%, Cc1nnc(-c2ccc(Oc3ccc(C)c(C)c3)c([N+](=O)[O-])c2)o1 21.4%, O=C(NCc1ccccc1)C1CCN(C(=O)Cc2ccccc2)CC1 -4.1%, Cc1ccnc(NC(=O)c2ccc(Cl)c([N+](=O)[O-])c2)c1 23.1%, NS(=O)(=O)c1ccc(N=Cc2ccc(Br)s2)cc1 -8.2%, CC(C)(C)NC(=O)NC(=O)COC(=O)Cc1c(F)cccc1Cl 4.6%, Cc1ccc(C)c(Cn2nnc3c(=O)[nH]c(C(=O)Nc4ccc(F)cc4)nc32)c1 3.8%, CCOCCCN(C)C1CCN(C(=O)c2oc3ccccc3c2NC(=O)COc2cccc(C)c2)CC1 1.2%, CSCCC(NC(=O)c1cc([N+](=O)[O-])cc([N+](=O)[O-])c1)c1nc2ccccc2[nH]1 (configuration not stated) 32.8%, CSCCC(NC(=O)COc1ccccc1)C(=O)OCCOc1ccc(Br)cc1 (configuration not stated) 21.8%, CC(=O)Nc1ccc2c3c(ccc([N+](=O)[O-])c13)CC2 -4%, COc1ccc(C(=O)NN2C(=O)C3C(c4ccccc4)C=CC(c4ccccc4)C3C2=O)cc1 (configuration not stated) 33.6%, CC1CCN(c2oc(-c3ccccc3F)nc2C#N)CC1 20.3%, COc1cc(C2C(C(=O)OCCC#N)=C(C)NC3=C2S(=O)(=O)c2ccccc23)cc(OC)c1OC (configuration not stated) -7.7%, CC(=O)c1ccc(S(=O)(=O)N2CCC3(CC2)OCCO3)cc1 -3.8%, Cc1cccc(Nc2nc3c(S(=O)(=O)c4ccccc4)nnn3c3ccccc23)c1C -3.1%, Cn1c(NN)nc2sc3c(c2c1=O)CCC3 0%, CSc1n[nH]c(=S)n1N -4.3%, CCCOC(=O)c1ccc(N2C(=O)c3ccccc3C2=O)cc1 -2.6%, CCCSc1ccc([C@H]2N[C@@](Cc3ccccc3)(C(=O)OC)[C@H]3C(=O)N(C)C(=O)[C@@H]23)cc1 17.3%, COCCCNCC(=O)Nc1sc(C)c(C)c1C(=O)OC -3.7%, CCOC(=O)CN1C(=O)C(=O)c2cc(C)ccc21 -7%, O=C(Nc1ccc(S(=O)(=O)N2CCCCCC2)cc1)c1c(F)cccc1F 12%
